The results in this text go back to the supplement of paper PMC10646978.

Molecules are shown by their SMILES. Unmarked numbers belong to inactive results.

This assay concerns RAW-Dual (murine macrophage reporter line). The assay can be described thus: viability score (confluency relative to resting cells, overnight) (fraction); higher = more viable, active = viable (0.7 or more). The following applies: modulator concentration 10 µM. The procedure, abridged:
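Confluency was the readout: RAW-Dual macrophages were imaged with IncuCyte after an overnight exposure to compound at 10 μM final. IncuCyte software produced two masks over all imaged wells. The viability score expresses confluency against resting cells, and both masks had to exceed 70% of resting cells for a compound to meet the cutoff.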
As for `O=S1(=O)Nc2c(ccc3cccnc23)-c2ccccc21`, the viability score was 0.671.
As for `O=C(NCCCCNC(=O)c1cncc(Br)c1)c1cncc(Br)c1`, the viability score is 0.991 (active).
As for `Nc1ncnc2c1nc(S)n2C1OC(CO)C(O)C1O` (stereo not given), the figure is 1.02 (active); as for `Cn1nc(CNC(=O)c2cccc3ccccc23)cc1C1CC1`, 0.817 (active).
With `CC1(C)[C@H](C(=O)O)N2C(=O)C[C@H]2S1(=O)=O`, the viability score is 0.994 (active).
With `O=C(Cn1cnc(-c2ccc(Cl)cc2)cc1=O)N1CCOCC1` the figure was 1 (active); with `Cl.N=C1CCCN1Cc1[nH]c(=O)[nH]c(=O)c1Cl`, 0.961 (active); with `Cl.N=c1ccn2c(n1)OC1C(O)C(CO)OC12` (stereo not given), 0.733 (active).
With `COC1(c2ccc(Cl)cc2)OC(=O)c2ccccc21` (stereo not given) the figure was 0.992 (active); with `O=c1oc2c3c4c(cc2cc1-c1nnc(-c2ccccc2)o1)CCCN4CCC3`, 1.01 (active).
In the case of `c1ccc(-c2cc3c4cccn4ccn3c2)cc1`, the viability score was 1.04 (active).
With `CC1(C)CCC2(C(=O)O)CCC3(C)C(=CCC4C5(C)CCC(O)C(C)(C)C5CCC43C)C2C1` (stereo not given) the figure was 0.999 (active).
For `COc1ccc(C(O)CN2CCN(c3cccc(C)c3C)CC2)cc1OC` (stereo not given), the viability score was 0.997 (active).
As for `N#CC[C@H](C1CCCC1)n1cc(-c2ncnc3[nH]ccc23)cn1`, the figure is 0.979 (active).
As to `CN(C)C(CNC(=O)NCc1ccc(Cl)cc1)c1ccc2c(c1)CCO2` (stereo not given), the viability score is 1 (active).
With `Oc1ccc(C=NCc2ccccc2)cc1`, the viability score is 1 (active).
As to `COc1ccc(NC(=O)CCn2nc(C)nc2C)cc1`, the viability score is 1 (active).
As to `Nc1ncnc2c1ncn2[C@@H]1O[C@H](CO)[C@@H](O)[C@H]1O`, the viability score was 1 (active).
Turning to `CC1(C)CC(=O)c2c(nc3ccc(Br)cc3c2N)C1.Cl`, the viability score is 0.995 (active).
For the compound `Cc1ccc(C(=O)NC(Oc2ccc3ccccc3c2)C(Br)(Br)Br)cc1` (stereo not given), the viability score is 0.998 (active).
As for `Cc1cc(CCNC(=O)c2cc3ccccc3s2)nn1C`, the figure is 0.997 (active).
For the compound `Cc1c(C(=O)Nc2ccc(N3C[C@@H](C)O[C@@H](C)C3)nc2)cccc1-c1ccc(OC(F)(F)F)cc1`, the viability score was 0.824 (active).
With `COCCCN1C(=O)C(=Cc2ccc(-c3ccc(Cl)cc3Cl)o2)SC1=S` the figure was 1 (active); with `CC(C)CN(CC(O)C(Cc1ccccc1)NC(=O)OC1COC2OCCC12)S(=O)(=O)c1ccc(N)cc1` (stereo not given) [Prestw-1802], 0.981 (active).
For the compound `CCn1c2ccccc2c2cc(CNCCc3ccccc3)ccc21`, the viability score was 0.0405.
With `O=C(OC1Cc2c(O)cc(O)cc2OC1c1cc(O)c(O)c(O)c1)c1cc(O)c(O)c(O)c1` (stereo not given), the viability score is 1.01 (active).
As for `CCc1sc2sncc2c1Br`, the figure is 0.895 (active).
Consider `COc1cccc(N2CCN(C3CCN(CC4CCOCC4)CC3)CC2)c1`, for which the viability score was 0.966 (active).
With `CN1CCN(CCCN2c3ccccc3Sc3ccc(Cl)cc32)CC1.O=C(O)/C=C\C(=O)O.O=C(O)/C=C\C(=O)O` the figure was 0.86 (active); with `Cc1ccc(OCC(=O)N2CCN(c3ccc(-n4cncn4)nn3)CC2)c(C(C)(C)C)c1`, 0.999 (active); with `Cc1ccc(S(=O)(=O)n2c(C)nc3ccccc32)cc1`, 0.959 (active).
On to `CCCCNCCCCOc1ccc(C)cc1C(C)(C)C`, for which the viability score was 0.0697.
Turning to `CCN(CC)CCOC(=O)c1ccc(N)cc1Cl.Cl`, the viability score is 0.999 (active).
As for `CC(=O)C(C(=O)Nc1ccc(F)cc1)C(c1ccc(Cl)cc1Cl)C(C#N)C#N` (stereo not given), the figure is 1.01 (active); as for `O=C(CCc1ccc(O)cc1)c1c(O)cc(O)cc1O`, 0.998 (active).
For `Nc1nc(Cl)nc2c1ncn2[C@@H]1O[C@H](CO)[C@@H](O)[C@@H]1F`, the viability score is 0.482.
With `CCC(C)(C)C(=O)OC1CC(C)C=C2C=CC(C)C(CCC3CC(O)CC(=O)O3)C21` (stereo not given) the figure was 0.912 (active).
With `O=C(CC1CCCCN1S(=O)(=O)c1ccccc1)NCCC1=CCCCC1` (stereo not given) the figure was 1.01 (active); with `C#Cc1cccc(Nc2ncnc3cc(OC)c(OCCCCCCC(=O)NO)cc23)c1`, 0.973 (active).
In the case of `C=C1C(=O)O[C@@H]2[C@H]3O[C@]3(C)CC/C=C(\C)CC[C@@H]12` [Prestw-550], the viability score was 0.495.
